A selection: hits, their analogues and other compounds. The true share with any hit is near 3.2%.
Mtb FBA inh – Mtb FBA enzyme inhibitors, primary screen, biochemical, fluorescence, strain H37Rv | Fructose-bisphosphate aldolase (Mycobacterium tuberculosis (strain ATCC 25618 / H37Rv)), … | purified M. tuberculosis FBA, fluorescence read-out | inhibition, % at 1 µM | 360,000 tested, 2.3% active; in the data active = inhibition above about 27%;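 also: 0% = vehicle and 100% = reference inhibitor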
Target sequence (P9WQA3 whole entry, looked up): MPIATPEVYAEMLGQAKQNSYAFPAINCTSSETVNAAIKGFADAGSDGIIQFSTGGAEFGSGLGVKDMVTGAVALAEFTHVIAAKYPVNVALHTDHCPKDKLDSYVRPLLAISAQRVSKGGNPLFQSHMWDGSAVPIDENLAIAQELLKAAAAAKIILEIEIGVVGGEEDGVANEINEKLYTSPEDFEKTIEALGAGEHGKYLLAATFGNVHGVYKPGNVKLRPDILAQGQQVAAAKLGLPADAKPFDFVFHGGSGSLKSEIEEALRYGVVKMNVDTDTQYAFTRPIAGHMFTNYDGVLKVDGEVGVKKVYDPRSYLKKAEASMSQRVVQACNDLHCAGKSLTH
PrPC TRFRET – inhibitors of human cell surface prion protein PrPC, primary screen, cell-based, TR-FRET; inhibition, % at 13.8 µM; TR-FRET read-out; Major prion protein (Homo sapiens), P04156; 370,000 tested, 0.43% active; AID 720596, 2013; in the data active = inhibition above about 24%; also: 0% = median of the test wells and 100% = reference compound wells
TcdB GH inh – TcdB glycohydrolase inhibitors, primary screen, biochemical, single point, plate reader | Toxin B (Clostridioides difficile), P18177 | TcdB glycohydrolase enzymatic assay | inhibition, % at 9.99 µM | 350,000 tested, 0.24% active | AID 652162, 2013; in the data active = inhibition above about 10%
GDH-TPI inh – GDH-TPI coupling enzyme inhibitors, primary screen, artefact control for M. tuberculosis FBA inhibitor project, biochemical, absorbance, full deck; GDH-TPI coupled enzyme counterscreen, NADH absorbance; inhibition, % at 4.8 µM; 360,000 tested, 1.2% active; AID 588335, 2011; in the data active = inhibition above about 30%;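 also: 0% = DMSO wells and 100% = wells lacking the enzyme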
Y pestis TopoI – Yersinia pestis topoisomerase I inhibitors, primary screen, biochemical, cleavage product accumulation, plate reader, single point | DNA topoisomerase I (Yersinia pestis CO92) | AID 504884, 2011 | activity, % at 10 µM | 360,000 tested, 0.064% active | Y. pestis Topo-I cleavage product accumulation; in the data active = activity above about 50%, passing the limit was not always enough
* marks the source's active call; other numbers are inactive results.

What do the screens show for `N#Cc1ccc(/C=C2\CCCCn3c2nc2cc(C(=O)O)ccc2c3=O)cc1`?
Mtb FBA inh: 1.6; PrPC TRFRET: -7.7; TcdB GH inh: 1.0; GDH-TPI inh: 0.0; Y pestis TopoI: 0.9

How did Cc1ccc(N/N=C/c2c(C)c(C#N)c(=O)n(C)c2O)cc1C do in these assays?
Mtb FBA inh: -3.0; PrPC TRFRET: 4.0; GDH-TPI inh: 31.9*; Y pestis TopoI: 1.6

How did CCN(CC)c1ccc(/C=N/NC(=O)c2c[nH]c3ccccc23)cc1 do in these assays?
Mtb FBA inh: 24.0; PrPC TRFRET: 11.4; TcdB GH inh: 0.4; GDH-TPI inh: 30.1; Y pestis TopoI: -23.0

What do the screens show for `COC(=O)[C@]1(CC(C)C)N[C@H](c2ccc(-c3ccc(OC)cc3)cc2)[C@@H]2C(=O)N(C)C(=O)[C@@H]21`?
Mtb FBA inh: 131.8*; PrPC TRFRET: -2.1; TcdB GH inh: -1.2; GDH-TPI inh: 15.0; Y pestis TopoI: 29.1

How did Cc1cc2oc(=O)c3c(c2cc1OCc1nn[nH]n1)CCCC3 do in these assays?
Mtb FBA inh: 14.8; PrPC TRFRET: 11.2; GDH-TPI inh: 14.1; Y pestis TopoI: 5.0

What do the screens show for `CNc1ccc(Cl)cc1C(N)=O`?
Mtb FBA inh: 113.2*; PrPC TRFRET: 8.1; TcdB GH inh: -0.9; GDH-TPI inh: 8.8; Y pestis TopoI: 5.4

Results for COc1ccccc1NS(=O)(=O)c1cccc(C(=O)N/N=C/c2ccc(N3CCOCC3)cc2)c1 ?
Mtb FBA inh: 0.9; PrPC TRFRET: 5.8; TcdB GH inh: 0.0; GDH-TPI inh: 34.4*; Y pestis TopoI: 1.2

Results for CCOC(=O)C1CCN(C(=O)Cn2cnc3sc(C)c(S(=O)(=O)N4CCCCC4)c3c2=O)CC1 ?
Mtb FBA inh: -1.9; PrPC TRFRET: -1.9; TcdB GH inh: 1.3; GDH-TPI inh: 5.0; Y pestis TopoI: 4.6

What do the screens show for `O=c1[nH]c(N/N=C/c2ccccc2Br)nnc1-c1ccccc1`?
Mtb FBA inh: 0.2; PrPC TRFRET: 7.8; GDH-TPI inh: 38.6*; Y pestis TopoI: 3.3

How did CC(=O)c1ccc(N2CCN(C(=O)c3nn(C)c4c3CS(=O)(=O)c3ccccc3-4)CC2)cc1 do in these assays?
Mtb FBA inh: 2.0; PrPC TRFRET: -2.9; TcdB GH inh: 0.8; GDH-TPI inh: 40.5*; Y pestis TopoI: -0.9

What do the screens show for `O=C(Nc1ccccc1F)N[C@@H]1CC[C@@H](CCNC(=O)C2CCC2)O[C@H]1CO`?
TcdB GH inh: -0.6

What do the screens show for `Cc1ccnc(NC(=O)CNC(=O)c2cccs2)c1`?
Mtb FBA inh: -0.4; PrPC TRFRET: 0.7; TcdB GH inh: 1.4; GDH-TPI inh: -0.7; Y pestis TopoI: 1.7

How did N#C/C(=C\c1cc2c(cc1Br)OCO2)c1ccc(C(=O)O)cc1 do in these assays?
Mtb FBA inh: 0.3; PrPC TRFRET: 0.7; TcdB GH inh: -2.7; GDH-TPI inh: 31.4*; Y pestis TopoI: -4.0

What do the screens show for `CC(=O)Nc1ccc(-c2ccccc2)s1`?
Mtb FBA inh: 2.4; PrPC TRFRET: -3.0; GDH-TPI inh: 4.7; Y pestis TopoI: 3.0

How did COc1ccc(N2CCN(C(=O)C3CCCN(c4ncnc5c4nc4n5CCCCC4)C3)CC2)cc1 (stereo unspecified) do in these assays?
Mtb FBA inh: 1.8; PrPC TRFRET: -5.0; TcdB GH inh: 2.4; GDH-TPI inh: 0.9; Y pestis TopoI: 19.4

How did CCCc1c(C)c2ccc(OCC(C)=O)cc2oc1=O do in these assays?
Mtb FBA inh: 124.1*; PrPC TRFRET: 3.4; GDH-TPI inh: 3.9; Y pestis TopoI: 1.9

How did O=C1c2ccccc2NC(c2ccccc2F)N1NS(=O)(=O)c1ccccc1 (stereo unspecified) do in these assays?
Mtb FBA inh: 12.6; PrPC TRFRET: -4.2; TcdB GH inh: 1.2; GDH-TPI inh: 3.1; Y pestis TopoI: -2.8

How did Cc1c(OCC(=O)N2CCC(C(=O)O)CC2)ccc2c1oc(=O)c1ccccc12 do in these assays?
Mtb FBA inh: 142.0*; PrPC TRFRET: -2.4; TcdB GH inh: -1.9; GDH-TPI inh: 10.8; Y pestis TopoI: 3.3

How did CCCCC(=O)Nc1ccc2oc(-c3cccnc3)nc2c1 do in these assays?
Mtb FBA inh: 141.0*; PrPC TRFRET: 3.3; GDH-TPI inh: -0.8; Y pestis TopoI: -4.4

How did O=C(Nc1cc(F)ccc1F)N1C[C@@H]2[C@H](c3ccccc31)[C@@H](CO)N2Cc1cccnc1 do in these assays?
TcdB GH inh: -7.3

What do the screens show for `COC(=O)C[C@@H]1CC[C@H]2[C@H](COc3ccc(NC(=O)c4ccc(F)cc4)cc3C(=O)N2C)O1`?
TcdB GH inh: 0.6

What do the screens show for `COc1ccc(/C=N\NC(=S)SCN2C(=O)C3CCC(C)(C2=O)C3(C)C)cc1` (stereo unspecified)?
Mtb FBA inh: 0.0; PrPC TRFRET: -1.8; GDH-TPI inh: 46.3*; Y pestis TopoI: -0.1

How did CCCCn1nc2cc(C(=O)NCCc3ccc(C)cc3)ccc2c1OCC do in these assays?
Mtb FBA inh: 22.3; PrPC TRFRET: 3.3; TcdB GH inh: 1.0; GDH-TPI inh: 1.3; Y pestis TopoI: 20.3

What do the screens show for `O=C(N/N=C/c1cc(Cl)c(O)c(Cl)c1)c1cc2c(ccc3ccccc32)o1`?
Mtb FBA inh: 3.5; PrPC TRFRET: -4.8; TcdB GH inh: 0.3; GDH-TPI inh: 32.0*; Y pestis TopoI: -11.8

Results for COc1ccc(C2/C(=C(/O)c3ccc(C)cc3)C(=O)C(=O)N2c2ccccn2)cc1OC (stereo unspecified) ?
Mtb FBA inh: 0.2; PrPC TRFRET: 1.5; TcdB GH inh: 0.6; GDH-TPI inh: 31.6*; Y pestis TopoI: 5.2

How did COc1ccccc1-c1cnc2c(c1)C(=O)N([C@H](C)CO)C[C@H](C)[C@@H](CN(C)Cc1ccc(F)cc1)O2 do in these assays?
TcdB GH inh: 2.2

Results for Cc1ccc(SCc2c(C(=O)N/N=C/c3ccc(C)o3)nnn2-c2nonc2N)cc1 ?
Mtb FBA inh: 2.5; PrPC TRFRET: -4.7; TcdB GH inh: 1.4; GDH-TPI inh: 38.9*; Y pestis TopoI: 4.0

Results for O=S1(=O)N=C(N/N=C/C=C/c2ccccc2)c2ccccc21 ?
Mtb FBA inh: 1.9; PrPC TRFRET: -2.9; GDH-TPI inh: 39.8*; Y pestis TopoI: -3.2

How did O=C(N/N=C\c1ccc(S(=O)(=O)O)o1)c1ccc2c(c1)OCO2 do in these assays?
Mtb FBA inh: 0.6; PrPC TRFRET: -5.7; TcdB GH inh: 0.0; GDH-TPI inh: 41.4*; Y pestis TopoI: -0.8

What do the screens show for `CCC(=O)N[C@@H]1CC[C@H](CCn2cc(CN(C)C)nn2)O[C@@H]1CO`?
TcdB GH inh: -0.5

Results for CCN(CC)CCNc1ncnc2c1sc1nc(N3CCOCC3)c3c(c12)CCCC3 ?
Mtb FBA inh: 1.2; PrPC TRFRET: -26.3; TcdB GH inh: 4.9; GDH-TPI inh: 34.8*; Y pestis TopoI: 23.5

How did Cc1ccc(OCc2ccc(C(=O)Nc3cc(C)on3)o2)c([N+](=O)[O-])c1 do in these assays?
Mtb FBA inh: 6.2; PrPC TRFRET: 7.3; TcdB GH inh: 0.0; GDH-TPI inh: 22.0; Y pestis TopoI: -13.3

Compound activity from PubChem BioAssay.
